Measurements as given in the supplement of paper PMC11732987, “Enantioselective OTUD7B fragment discovery through chemoproteomics screening and high-throughput optimisation” (Communications Chemistry, 2025).
Values without a mark were called inactive.

Key:
Experiment in all cases: log2 ratio of Biotin-Ahx-Ub-VS probe labelling (fragment/DMSO); higher = less target engagement (more negative = stronger competition), active = hit call of the paper (q ≤ 0.05, log2 ratio ≤ -1)
Conditions in all cases: compound concentration: 200 uM; treatment time: 3 h
[1] = target: T1, OTUD6B (UniProt Q8N6M0)
T1 sequence (whole entry): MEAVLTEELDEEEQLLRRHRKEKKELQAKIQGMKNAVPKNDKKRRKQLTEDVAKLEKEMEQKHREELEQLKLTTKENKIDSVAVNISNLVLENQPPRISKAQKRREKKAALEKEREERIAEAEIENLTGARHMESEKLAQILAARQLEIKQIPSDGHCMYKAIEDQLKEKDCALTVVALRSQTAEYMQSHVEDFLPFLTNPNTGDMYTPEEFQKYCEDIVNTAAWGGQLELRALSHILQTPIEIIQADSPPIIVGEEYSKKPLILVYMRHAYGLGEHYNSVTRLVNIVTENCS
How it was run: (§1)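 Lysate from HEK293T cells, 495 µg per sample in Tris/CHAPS/IGEPAL buffer with protease inhibitors, was treated for 3 h in triplicate with fragment at 200 µM or vehicle. Biotin-Ahx-Ub-VS was next added at 0.5 µM final for 1 h. The labelled DUBs were enriched with NeutrAvidin, digested with LysC and trypsin, and run by diaPASEF LC-MS/MS, with values given as average log2 fragment/vehicle ratios by unpaired t-test on global-median-normalised Spectronaut quantities of proteins with ≥2 unique peptides.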

[2] = target: T2, OTUD7B (UniProt Q6GQQ9)
T2 sequence (whole entry): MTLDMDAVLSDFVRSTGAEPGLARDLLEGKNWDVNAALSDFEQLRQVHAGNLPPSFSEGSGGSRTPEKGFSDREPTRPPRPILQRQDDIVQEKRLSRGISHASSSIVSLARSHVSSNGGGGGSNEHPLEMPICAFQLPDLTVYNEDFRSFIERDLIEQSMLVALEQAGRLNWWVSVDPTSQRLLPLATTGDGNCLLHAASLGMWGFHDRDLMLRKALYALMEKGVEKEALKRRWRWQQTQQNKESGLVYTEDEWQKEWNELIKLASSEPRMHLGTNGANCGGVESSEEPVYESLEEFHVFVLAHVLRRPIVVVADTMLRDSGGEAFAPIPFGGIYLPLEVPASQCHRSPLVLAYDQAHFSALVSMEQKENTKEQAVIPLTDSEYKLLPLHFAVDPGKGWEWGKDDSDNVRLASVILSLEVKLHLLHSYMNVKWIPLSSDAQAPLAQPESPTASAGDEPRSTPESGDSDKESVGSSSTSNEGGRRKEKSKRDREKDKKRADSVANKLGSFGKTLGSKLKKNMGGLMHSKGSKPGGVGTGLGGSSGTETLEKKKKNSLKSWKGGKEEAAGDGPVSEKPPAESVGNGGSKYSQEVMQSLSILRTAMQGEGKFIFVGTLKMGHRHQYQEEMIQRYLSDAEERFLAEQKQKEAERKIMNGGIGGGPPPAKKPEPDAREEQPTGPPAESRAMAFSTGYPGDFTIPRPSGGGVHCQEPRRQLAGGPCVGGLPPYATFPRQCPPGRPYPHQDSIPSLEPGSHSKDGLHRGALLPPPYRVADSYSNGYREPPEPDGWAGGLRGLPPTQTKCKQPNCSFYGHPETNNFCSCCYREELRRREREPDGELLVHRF
How it was run: as §1

[3] = target: PRPF8 (UniProt Q6P2Q9)
How it was run: as §1

[4] = target: T3, PSMD7 (UniProt P51665)
T3 sequence (whole entry): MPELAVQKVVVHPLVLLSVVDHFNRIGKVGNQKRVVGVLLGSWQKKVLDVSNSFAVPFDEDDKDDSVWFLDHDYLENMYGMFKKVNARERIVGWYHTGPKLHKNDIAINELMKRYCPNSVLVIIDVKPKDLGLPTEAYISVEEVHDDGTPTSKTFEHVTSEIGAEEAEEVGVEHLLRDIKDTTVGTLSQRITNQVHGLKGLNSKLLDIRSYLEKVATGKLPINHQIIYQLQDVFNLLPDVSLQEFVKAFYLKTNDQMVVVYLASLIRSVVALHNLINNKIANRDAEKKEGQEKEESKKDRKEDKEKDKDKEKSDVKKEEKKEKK
How it was run: as §1

[5] = target: UCHL1 (UniProt P09936)
How it was run: as §1

[6] = target: T4, UCHL3 (UniProt P15374)
T4 sequence (whole entry): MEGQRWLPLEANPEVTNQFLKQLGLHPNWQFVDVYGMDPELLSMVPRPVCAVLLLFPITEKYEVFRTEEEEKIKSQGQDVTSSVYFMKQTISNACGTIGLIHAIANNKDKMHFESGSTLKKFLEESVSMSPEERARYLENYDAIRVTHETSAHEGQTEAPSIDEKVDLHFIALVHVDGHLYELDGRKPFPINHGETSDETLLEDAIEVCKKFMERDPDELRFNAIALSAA
How it was run: as §1

[7] = target: T5, UCHL5 (UniProt Q9Y5K5)
T5 sequence (whole entry): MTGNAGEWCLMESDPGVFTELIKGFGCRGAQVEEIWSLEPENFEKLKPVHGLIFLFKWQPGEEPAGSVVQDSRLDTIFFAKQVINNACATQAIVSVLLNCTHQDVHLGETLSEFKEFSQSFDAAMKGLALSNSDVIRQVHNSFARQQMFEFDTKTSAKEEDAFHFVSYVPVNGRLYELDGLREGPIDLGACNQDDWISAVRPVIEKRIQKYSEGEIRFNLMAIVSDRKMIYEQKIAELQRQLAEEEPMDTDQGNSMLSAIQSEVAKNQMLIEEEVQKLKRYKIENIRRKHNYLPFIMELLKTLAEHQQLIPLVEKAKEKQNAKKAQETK
How it was run: as §1

[8] = target: USP10 (UniProt Q14694)
How it was run: as §1

[9] = target: T6, USP15 (UniProt Q9Y4E8)
T6 sequence (whole entry): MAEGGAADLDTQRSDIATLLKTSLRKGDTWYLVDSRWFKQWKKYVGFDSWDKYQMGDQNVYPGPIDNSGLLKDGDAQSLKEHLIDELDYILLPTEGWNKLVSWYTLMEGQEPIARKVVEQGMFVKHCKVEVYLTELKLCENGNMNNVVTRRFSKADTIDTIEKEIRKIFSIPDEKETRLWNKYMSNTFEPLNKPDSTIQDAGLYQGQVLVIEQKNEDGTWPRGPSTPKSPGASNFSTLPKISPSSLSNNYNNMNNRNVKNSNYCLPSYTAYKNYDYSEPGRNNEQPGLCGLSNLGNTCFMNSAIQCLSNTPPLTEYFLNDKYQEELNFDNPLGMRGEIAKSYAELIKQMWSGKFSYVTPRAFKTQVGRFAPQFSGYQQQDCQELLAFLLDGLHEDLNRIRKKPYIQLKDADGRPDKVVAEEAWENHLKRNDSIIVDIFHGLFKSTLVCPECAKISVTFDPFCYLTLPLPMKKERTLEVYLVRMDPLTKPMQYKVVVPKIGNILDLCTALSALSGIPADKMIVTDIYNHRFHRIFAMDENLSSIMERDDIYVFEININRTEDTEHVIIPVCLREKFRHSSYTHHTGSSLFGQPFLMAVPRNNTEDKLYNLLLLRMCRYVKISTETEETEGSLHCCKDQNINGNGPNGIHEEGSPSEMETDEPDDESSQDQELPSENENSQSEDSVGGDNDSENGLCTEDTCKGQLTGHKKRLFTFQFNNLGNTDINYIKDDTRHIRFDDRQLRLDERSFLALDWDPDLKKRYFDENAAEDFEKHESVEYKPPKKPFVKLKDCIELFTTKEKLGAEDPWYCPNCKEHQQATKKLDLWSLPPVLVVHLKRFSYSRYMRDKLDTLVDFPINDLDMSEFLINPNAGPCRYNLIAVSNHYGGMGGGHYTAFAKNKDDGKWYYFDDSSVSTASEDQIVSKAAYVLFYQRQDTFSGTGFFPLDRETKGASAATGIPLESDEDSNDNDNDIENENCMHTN
How it was run: as §1

[10] = target: USP16 (UniProt Q9Y5T5)
How it was run: as §1

USP10, sequence (Q14694 whole entry): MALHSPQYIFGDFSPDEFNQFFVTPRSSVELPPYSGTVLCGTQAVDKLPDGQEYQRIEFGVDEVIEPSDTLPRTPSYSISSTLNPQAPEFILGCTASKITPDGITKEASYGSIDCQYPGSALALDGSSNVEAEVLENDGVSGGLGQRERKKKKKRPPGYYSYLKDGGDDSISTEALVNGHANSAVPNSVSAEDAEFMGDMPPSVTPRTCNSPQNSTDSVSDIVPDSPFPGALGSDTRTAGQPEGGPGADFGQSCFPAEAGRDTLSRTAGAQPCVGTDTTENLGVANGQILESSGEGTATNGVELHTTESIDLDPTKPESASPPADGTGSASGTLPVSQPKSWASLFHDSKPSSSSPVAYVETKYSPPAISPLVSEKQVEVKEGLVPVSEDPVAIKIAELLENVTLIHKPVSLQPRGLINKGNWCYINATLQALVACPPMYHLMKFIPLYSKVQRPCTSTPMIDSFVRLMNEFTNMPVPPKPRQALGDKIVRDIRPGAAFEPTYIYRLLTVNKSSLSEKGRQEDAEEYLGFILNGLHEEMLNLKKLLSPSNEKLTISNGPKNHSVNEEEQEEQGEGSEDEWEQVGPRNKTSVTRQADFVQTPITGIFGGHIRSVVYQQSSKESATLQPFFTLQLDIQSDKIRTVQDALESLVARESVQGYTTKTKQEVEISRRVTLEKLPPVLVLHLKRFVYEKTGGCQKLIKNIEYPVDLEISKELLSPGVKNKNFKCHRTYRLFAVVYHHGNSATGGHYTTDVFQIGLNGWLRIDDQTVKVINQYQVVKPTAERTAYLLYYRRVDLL
UCHL1, sequence (P09936 whole entry, looked up): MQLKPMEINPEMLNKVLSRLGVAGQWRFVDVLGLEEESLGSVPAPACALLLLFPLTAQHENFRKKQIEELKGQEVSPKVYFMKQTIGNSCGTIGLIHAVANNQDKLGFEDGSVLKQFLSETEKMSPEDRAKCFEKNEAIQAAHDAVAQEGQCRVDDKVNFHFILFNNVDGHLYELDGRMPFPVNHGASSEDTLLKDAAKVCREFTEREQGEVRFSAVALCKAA
USP16, sequence (Q9Y5T5 whole entry, looked up): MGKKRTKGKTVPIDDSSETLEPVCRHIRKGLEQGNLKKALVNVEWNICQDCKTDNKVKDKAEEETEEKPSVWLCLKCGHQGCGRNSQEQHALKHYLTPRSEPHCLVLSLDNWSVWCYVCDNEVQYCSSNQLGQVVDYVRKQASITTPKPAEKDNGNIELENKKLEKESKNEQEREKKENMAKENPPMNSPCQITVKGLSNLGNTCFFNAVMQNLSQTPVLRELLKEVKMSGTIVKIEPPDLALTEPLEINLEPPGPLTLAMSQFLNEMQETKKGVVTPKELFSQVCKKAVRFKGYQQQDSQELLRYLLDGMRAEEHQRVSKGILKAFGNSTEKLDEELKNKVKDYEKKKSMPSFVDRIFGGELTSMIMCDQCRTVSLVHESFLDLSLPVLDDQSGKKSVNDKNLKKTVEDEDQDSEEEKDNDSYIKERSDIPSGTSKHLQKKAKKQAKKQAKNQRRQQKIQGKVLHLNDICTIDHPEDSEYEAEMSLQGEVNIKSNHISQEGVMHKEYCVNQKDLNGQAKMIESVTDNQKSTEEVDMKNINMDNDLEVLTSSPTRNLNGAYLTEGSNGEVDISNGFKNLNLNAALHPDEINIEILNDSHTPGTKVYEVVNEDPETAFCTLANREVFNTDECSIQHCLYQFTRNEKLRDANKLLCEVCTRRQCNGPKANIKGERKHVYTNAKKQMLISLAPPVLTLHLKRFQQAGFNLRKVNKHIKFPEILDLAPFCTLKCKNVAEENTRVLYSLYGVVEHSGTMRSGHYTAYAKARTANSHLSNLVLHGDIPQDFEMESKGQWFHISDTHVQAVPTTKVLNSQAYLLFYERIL

Structure (SMILES): Cl.Cn1c(CNC(=O)CCl)nc2cccnc21
- log2 ratio of Biotin-Ahx-Ub-VS probe labelling [1]: -0.213
- log2 ratio of Biotin-Ahx-Ub-VS probe labelling [2]: -0.356
- log2 ratio of Biotin-Ahx-Ub-VS probe labelling [3]: -0.144
- log2 ratio of Biotin-Ahx-Ub-VS probe labelling [4]: -0.0899
- log2 ratio of Biotin-Ahx-Ub-VS probe labelling [5]: -1.17 (active)
- log2 ratio of Biotin-Ahx-Ub-VS probe labelling [6]: 0.177
- log2 ratio of Biotin-Ahx-Ub-VS probe labelling [7]: -0.302
- log2 ratio of Biotin-Ahx-Ub-VS probe labelling [8]: -0.0558
- log2 ratio of Biotin-Ahx-Ub-VS probe labelling [9]: -0.177
- log2 ratio of Biotin-Ahx-Ub-VS probe labelling [10]: -0.246
